# In PubChem BioAssay (Tox21):
# Values without a mark were called inactive. Records with an inconclusive call do not appear. Entries that show only a call come without a potency. Activity calls are given as the source filed them. Unless noted, calls follow the shape of the dose curve; as a rule, active = well fitted curve in the direction sought with a large enough effect in the repeat runs; inconclusive = weak or mixed curves; inactive = no such curve, though single readings can be large; an effect the other way counts as inactive or inconclusive.
# Columns and labels:
# [1] = target: Estrogen receptor beta (Homo sapiens) (UniProt Q92731); experiment: qHTS assay to identify small molecule agonists of the estrogen receptor beta (ER-beta) signaling pathway (AID 1259377; active = well fitted activation curve with a large enough effect in the signal ratio in the repeat runs, not every such curve was filed as active; the % refers to the signal ratio)
# Sequence of Estrogen receptor beta (Homo sapiens) (Q92731 whole entry, looked up): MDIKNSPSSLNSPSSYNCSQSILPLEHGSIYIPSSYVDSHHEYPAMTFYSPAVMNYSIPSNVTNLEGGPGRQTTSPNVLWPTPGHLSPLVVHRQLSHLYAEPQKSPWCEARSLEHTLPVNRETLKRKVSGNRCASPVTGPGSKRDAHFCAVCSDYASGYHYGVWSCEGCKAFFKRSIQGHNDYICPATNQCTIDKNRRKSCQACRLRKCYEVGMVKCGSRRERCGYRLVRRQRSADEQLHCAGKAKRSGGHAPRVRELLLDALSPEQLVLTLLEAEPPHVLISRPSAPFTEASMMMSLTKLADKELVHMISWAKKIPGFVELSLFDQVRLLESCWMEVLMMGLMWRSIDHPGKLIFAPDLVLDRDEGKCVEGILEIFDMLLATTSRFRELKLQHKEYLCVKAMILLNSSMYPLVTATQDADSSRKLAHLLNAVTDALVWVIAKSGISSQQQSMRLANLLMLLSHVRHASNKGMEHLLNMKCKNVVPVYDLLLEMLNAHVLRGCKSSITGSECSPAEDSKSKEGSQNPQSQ
# Outline: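 Read-out: beta-lactamase FRET fluorescence. Cell line: ER-beta-UAS-bla HEK293T in 2% charcoal-stripped FBS. Exposure: 16 hr at 37C. Substrate step: 2 h at room temperature.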
# [2] = target: Estrogen receptor beta (Homo sapiens) (UniProt Q92731); experiment: qHTS assay to identify small molecule antagonists of the estrogen receptor beta (ER-beta) signaling pathway (AID 1259378; active = well fitted inhibition curve with a large enough effect in the signal ratio in the repeat runs, not every such curve was filed as active; the % refers to the signal ratio)
# Outline: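 Antagonist mode: compounds added to beta-lactamase reporter HEK293T ER-beta-UAS cells stimulated with E2 (1nM final), 16 hr at 37C. LiveBLAzer B/G FRET substrate, 2 hours room temperature, fluorescence read-out.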
# [3] = qHTS assay to identify small molecule agonists of the androgen receptor (AR) signaling pathway in the presence of an antagonist - cell viability counter screen (AID 1259379); also: nearly all actives have a fitted effect of over 25% in size; also: potency is read from the fitted curve at half-maximal effect; as to activity change, negative = cytotoxicity: series mostly up to about 92 µM
# Outline: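 MDA-kb2 human breast carcinoma cells (stable MMTV-luciferase, AR/GR responsive) were seeded 3,000 cells/well, pre-incubated 5 hr at 37C without CO2, then given 3.0uM nilutamide and compounds at 15 concentrations for 16 hr. Viability was read by CellTiter-Fluor fluorescence.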
# [4] = target: Estrogen receptor (Homo sapiens) (UniProt P03372); experiment: qHTS assay to identify small molecule agonists of the estrogen receptor alpha (ER-alpha) signaling pathway in the presence of an antagonist (AID 1259383; calls by dose curve; also: top concentration of the series differs between compounds; nearly all actives have a fitted effect of over 15% in size)
# Sequence of Estrogen receptor (Homo sapiens) (P03372 whole entry, looked up): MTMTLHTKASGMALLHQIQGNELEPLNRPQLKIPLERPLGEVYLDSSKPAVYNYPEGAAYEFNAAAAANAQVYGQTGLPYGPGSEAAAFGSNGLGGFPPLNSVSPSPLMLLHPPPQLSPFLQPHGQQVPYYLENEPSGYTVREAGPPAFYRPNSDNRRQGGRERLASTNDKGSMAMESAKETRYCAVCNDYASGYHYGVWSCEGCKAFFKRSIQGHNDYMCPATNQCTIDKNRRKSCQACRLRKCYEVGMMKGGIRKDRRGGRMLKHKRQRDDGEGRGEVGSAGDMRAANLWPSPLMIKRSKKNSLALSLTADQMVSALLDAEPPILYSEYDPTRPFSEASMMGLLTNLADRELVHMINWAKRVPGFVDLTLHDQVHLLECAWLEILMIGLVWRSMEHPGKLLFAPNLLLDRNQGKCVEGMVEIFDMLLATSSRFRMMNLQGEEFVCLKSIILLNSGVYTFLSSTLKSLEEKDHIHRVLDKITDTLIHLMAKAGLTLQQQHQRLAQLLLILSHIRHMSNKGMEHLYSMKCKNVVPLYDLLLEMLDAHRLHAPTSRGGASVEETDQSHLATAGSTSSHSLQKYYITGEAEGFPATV
# Outline: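 VM7Luc4E2 cells (endogenous full-length ER-alpha, 4×ERE-luciferase) were precultured 5 days in phenol red-free medium with 10% charcoal-stripped FBS, given 10.0nM ICI-182,780 (final), then treated with compounds at 15 concentrations for 22hr at 37C; luminescence read with ONE-Glo.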
# [5] = qHTS assay to identify small molecule agonists of the estrogen receptor alpha (ER-alpha) signaling pathway in the presence of an antagonist - cell viability counter screen (AID 1259386);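 also: cells exposed to compounds for 22 h at 37 °C before the viability read; nearly all actives have a fitted effect of over 30% in size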; also: potency is read from the fitted curve at half-maximal effect; as to activity change, negative = cytotoxicity: series mostly up to about 92 µM
# Outline: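 VM7Luc4E2 cells (endogenous full-length ER-alpha, 4×ERE-luciferase) were held 5 days in phenol red-free medium with 10% charcoal-stripped FBS, plated, then given 10.0nM ICI-182,780 and compounds at 15 concentrations for 22hr at 37C; viability read by CellTiter-Fluor fluorescence.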
# [6] = target: Progesterone receptor (Homo sapiens) (UniProt P06401); experiment: qHTS assay to identify small molecule agonists of the progesterone receptor (PR) signaling pathway (AID 1346784; calls by dose curve; also: nearly all actives have a fitted effect of over 30% in size; also: potency is read from the fitted curve at half-maximal effect)
# Sequence of Progesterone receptor (Homo sapiens) (P06401 whole entry, looked up): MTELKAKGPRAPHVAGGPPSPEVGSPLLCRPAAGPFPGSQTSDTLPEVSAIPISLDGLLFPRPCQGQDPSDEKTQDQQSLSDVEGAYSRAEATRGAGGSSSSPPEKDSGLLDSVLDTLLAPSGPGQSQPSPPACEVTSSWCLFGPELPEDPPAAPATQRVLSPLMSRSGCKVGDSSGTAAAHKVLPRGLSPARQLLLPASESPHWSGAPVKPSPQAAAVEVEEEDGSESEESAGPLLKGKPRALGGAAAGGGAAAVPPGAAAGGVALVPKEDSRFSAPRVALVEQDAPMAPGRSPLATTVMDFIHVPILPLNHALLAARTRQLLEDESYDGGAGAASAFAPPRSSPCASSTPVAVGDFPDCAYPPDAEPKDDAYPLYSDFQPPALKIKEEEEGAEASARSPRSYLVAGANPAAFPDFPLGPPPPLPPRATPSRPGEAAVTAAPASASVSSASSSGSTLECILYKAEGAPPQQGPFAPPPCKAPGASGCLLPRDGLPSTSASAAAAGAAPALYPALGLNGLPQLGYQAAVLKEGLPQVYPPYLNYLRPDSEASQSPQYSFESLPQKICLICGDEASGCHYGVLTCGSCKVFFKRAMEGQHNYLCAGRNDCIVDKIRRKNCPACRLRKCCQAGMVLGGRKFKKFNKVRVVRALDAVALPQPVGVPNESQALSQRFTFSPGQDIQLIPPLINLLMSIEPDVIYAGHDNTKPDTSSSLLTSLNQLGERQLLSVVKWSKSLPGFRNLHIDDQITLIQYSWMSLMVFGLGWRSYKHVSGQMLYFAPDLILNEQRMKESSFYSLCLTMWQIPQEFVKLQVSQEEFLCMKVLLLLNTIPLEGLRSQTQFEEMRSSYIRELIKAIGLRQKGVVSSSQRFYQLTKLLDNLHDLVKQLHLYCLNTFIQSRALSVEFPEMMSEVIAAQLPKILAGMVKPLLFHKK
# Outline: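 Compounds were tested for PR agonism in HEK 293T cells bearing a beta-lactamase gene under UAS control. Treatment lasted 16 hr at 37C; signal came from fluorescence of a FRET substrate.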
# [7] = target: Progesterone receptor (Homo sapiens) (UniProt P06401); experiment: qHTS assay to identify small molecule antagonists of the progesterone receptor (PR) signaling pathway (AID 1346795; active = well fitted inhibition curve with a large enough effect in the signal ratio in the repeat runs, not every such curve was filed as active; the % refers to the signal ratio)
# Outline: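 In HEK293T cells bearing the PR-UAS-bla reporter, compound effects on promegestone-driven (1 nM) beta-lactamase expression are assessed after 16 hr using a fluorescent FRET substrate incubated 2 hr at room temperature.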
# [8] = qHTS assay to identify small molecule agonists of the progesterone receptor (PR) signaling pathway - cell viability counter screen (AID 1346799; calls by dose curve; also: nearly all actives have a fitted effect of over 45% in size; also: potency is read from the fitted curve at half-maximal effect)
# Outline: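 Here, 3,000 PR-UAS-bla HEK293T cells per well were treated with compounds for 16 hr after a 6 hr preincubation at 37C and 5% CO2; cell viability is the CellTiter-Glo luminescence signal.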
# [9] = target: Thyrotropin-releasing hormone receptor (Homo sapiens) (UniProt P34981); experiment: qHTS assay to identify small molecule antagonists of the thyrotropin-releasing hormone receptor (TRHR) signaling pathway (AID 1346877; active = well fitted inhibition curve with a large enough effect in the repeat runs, not every such curve was filed as active; also: series mostly up to about 51 µM)
# Sequence of Thyrotropin-releasing hormone receptor (Homo sapiens) (P34981 whole entry, looked up): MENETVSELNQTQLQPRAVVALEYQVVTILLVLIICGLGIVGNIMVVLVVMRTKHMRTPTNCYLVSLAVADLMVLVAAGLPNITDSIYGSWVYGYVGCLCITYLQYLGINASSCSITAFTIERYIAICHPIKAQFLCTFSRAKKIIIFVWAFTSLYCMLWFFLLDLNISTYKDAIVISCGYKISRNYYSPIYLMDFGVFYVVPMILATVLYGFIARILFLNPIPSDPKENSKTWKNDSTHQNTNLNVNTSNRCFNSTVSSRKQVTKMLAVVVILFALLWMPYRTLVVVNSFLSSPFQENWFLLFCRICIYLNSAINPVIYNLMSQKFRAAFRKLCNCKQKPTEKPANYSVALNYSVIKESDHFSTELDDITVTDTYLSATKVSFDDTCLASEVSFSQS
# Outline: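 TRHR-expressing HEK293 cells were seeded, cultured 18 h at 37 °C, then loaded with calcium dye for 2 h. Compounds were pre-incubated 5 min at room temperature before 1 nM TRH (final) was added, and kinetic fluorescence was recorded for 3 min.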
# [10] = target: Thyrotropin-releasing hormone receptor (Homo sapiens) (UniProt P34981); experiment: qHTS assay to identify small molecule agonists of the thyrotropin-releasing hormone receptor (TRHR) signaling pathway (AID 1346891; calls by dose curve; also: series mostly up to about 58 µM)
# Outline: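 Screening of agonists relied on calcium signalling in HEK293 cells expressing human TRHR: dye loading 2 h at 37 °C preceded compound addition and a 3-min fluorescence time course.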
# [11] = Human pregnane X receptor (PXR) small molecule agonists, qHTS cell viability counter screen (AID 1346977); also: nearly all actives have a fitted effect of over 50% in size; also: potency is read from the fitted curve at half-maximal effect
# Outline: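 Tox21 qHTS format; PXR-Luc HepG2, 2,000/well, charcoal-stripped FBS 5%. Cpd exposure 24hr. Read: CellTiter-Fluor fluorescence, multiplexed with luciferase.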
# [12] = qHTS assay to identify small molecule antagonists of the estrogen receptor beta (ER-beta) signaling pathway - cell viability counter screen (AID 1259382);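 also: HEK293T cells carrying ER-beta-UAS-bla reporter stimulated with estradiol; series mostly up to about 92 µM; nearly all actives have a fitted effect of over 55% in size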
# Outline: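 ER-beta-UAS-bla HEK293T cells (2,000/well, 2% charcoal-stripped FBS) were pre-incubated 6 hr at 37C, then given compound plus 1nM final 17-beta-estradiol for 16 hr. Viability was read in the same wells by CellTiter-Glo luminescence after 30 min at room temperature.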
# [13] = qHTS assay to identify small molecule agonists or antagonists of the thyroid stimulating hormone receptor (TSHR) signaling pathway - wild type cell line counter screen (AID 1259384; calls by dose curve)
# Outline: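 Counter screen in untransfected Hek293: compounds (15-point titration, triplicate) plus phosphodiesterase inhibitor Ro20-1724 added after 18 h plating; 30 min RT. Intracellular cAMP via competitive d2/cryptate immunoassay, 1 h incubation.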
# [14] = qHTS assay to identify small molecule antagonists of the progesterone receptor (PR) signaling pathway - cell viability counter screen (AID 1346798); also: series mostly up to about 92 µM; nearly all actives have a fitted effect of over 50% in size
# Outline: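 Following a 4 hr attachment, PR-UAS-bla HEK293T cells in charcoal-stripped FBS medium were exposed to compounds with R5020 for 16 hr; CellTiter-Glo was added and luminescence read after 30 min at room temperature.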
# [15] = qHTS assay to identify small molecule antagonists of the TGF-beta/Smad signaling pathway - cell viability counter screen (AID 1346824); also: nearly all actives have a fitted effect of over 50% in size
# Outline: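 Cytotoxicity counter-screen run in the same wells as the beta-lactamase Smad reporter read: CellTiter-Glo luminescence after 30 min at room temperature. HEK 293T SBE-bla cells had 5 hr compound exposure at 37 C with TGF-beta1 (0.25 ng/mL stock).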
# [16] = qHTS assay to identify small molecule agonists of the TGF-beta/Smad signaling pathway - cell viability counter screen (AID 1346829); also: top concentration of the series differs between compounds; nearly all actives have a fitted effect of over 45% in size
# Outline: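 CellTiter-Glo luminescence readout; SBE-bla HEK 293T cells, overnight plating, compound 5 hr at 37 C/5% CO2, then bla substrate 2 hr RT, then CellTiter-Glo 30 min RT.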
# [17] = qHTS assay to identify small molecule agonists of the TGF-beta/Smad signaling pathway (AID 1346859; active = well fitted activation curve with a large enough effect in the signal ratio in the repeat runs, not every such curve was filed as active; the % refers to the signal ratio; also: series mostly up to about 77 µM)
# Outline: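 Each well held 4,000 SBE-bla HEK 293T cells incubated overnight before compound addition; 5 hr later the cleavable FRET substrate went on for 2 hr at room temperature, and fluorescence was read at two emissions.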
# [18] = qHTS assay to identify small molecule agonists of the estrogen receptor beta (ER-beta) signaling pathway - cell viability counter screen (AID 1259380); also: nearly all actives have a fitted effect of over 30% in size
# Outline: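 ER-beta-UAS-bla HEK293T cells in medium with 2% charcoal-stripped FBS were preincubated 6 hr at 37C, dosed with compound in DMSO for 16 hr, then after the bla read, CellTiter-Glo was added for 30 min at room temperature; luminescence recorded.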
# [19] = target: Androgen receptor (Homo sapiens) (UniProt P10275); experiment: qHTS assay to identify small molecule agonists of the androgen receptor (AR) signaling pathway in the presence of an antagonist (AID 1259381; calls by dose curve; also: nearly all actives have a fitted effect of over 15% in size)
# Sequence of Androgen receptor (Homo sapiens) (P10275 whole entry, looked up): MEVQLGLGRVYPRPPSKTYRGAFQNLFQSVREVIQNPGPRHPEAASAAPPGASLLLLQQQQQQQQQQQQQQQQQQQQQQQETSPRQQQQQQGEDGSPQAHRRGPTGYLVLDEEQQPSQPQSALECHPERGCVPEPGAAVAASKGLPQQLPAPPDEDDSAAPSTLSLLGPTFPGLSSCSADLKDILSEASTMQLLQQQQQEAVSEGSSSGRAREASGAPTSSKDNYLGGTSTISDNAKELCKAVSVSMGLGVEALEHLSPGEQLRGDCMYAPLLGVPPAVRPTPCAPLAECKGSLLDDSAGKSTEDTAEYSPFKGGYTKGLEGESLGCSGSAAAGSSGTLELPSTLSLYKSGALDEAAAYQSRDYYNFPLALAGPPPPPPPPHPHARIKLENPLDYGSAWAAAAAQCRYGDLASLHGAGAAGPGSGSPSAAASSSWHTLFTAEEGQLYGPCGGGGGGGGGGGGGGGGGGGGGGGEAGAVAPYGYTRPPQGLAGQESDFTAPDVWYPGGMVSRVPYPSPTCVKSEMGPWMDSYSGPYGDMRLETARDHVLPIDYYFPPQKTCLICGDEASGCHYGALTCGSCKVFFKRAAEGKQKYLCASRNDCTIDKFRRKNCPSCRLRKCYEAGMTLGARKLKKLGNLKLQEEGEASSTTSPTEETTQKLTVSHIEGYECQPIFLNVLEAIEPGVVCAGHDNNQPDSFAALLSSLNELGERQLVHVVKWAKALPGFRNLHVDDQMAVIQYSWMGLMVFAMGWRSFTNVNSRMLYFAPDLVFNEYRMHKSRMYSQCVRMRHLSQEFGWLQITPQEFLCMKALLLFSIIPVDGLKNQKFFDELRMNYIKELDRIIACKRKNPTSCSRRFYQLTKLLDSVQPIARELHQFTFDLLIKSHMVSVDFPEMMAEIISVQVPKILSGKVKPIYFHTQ
# Outline: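 MDA-kb2 human breast carcinoma cells carrying an MMTV-luciferase reporter (AR- and GR-responsive) were treated with compounds at 15 concentrations plus 3.0uM final nilutamide for 16hr at 37C without CO2; luminescence was read after ONE-Glo addition.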
# [20] = target: Thyrotropin receptor (Homo sapiens) (UniProt P16473); experiment: qHTS assay to identify small molecule antagonists of the thyroid stimulating hormone receptor (TSHR) signaling pathway (AID 1259385; calls by dose curve; also: nearly all actives have a fitted effect of over 20% in size)
# Sequence of Thyrotropin receptor (Homo sapiens) (P16473 whole entry, looked up): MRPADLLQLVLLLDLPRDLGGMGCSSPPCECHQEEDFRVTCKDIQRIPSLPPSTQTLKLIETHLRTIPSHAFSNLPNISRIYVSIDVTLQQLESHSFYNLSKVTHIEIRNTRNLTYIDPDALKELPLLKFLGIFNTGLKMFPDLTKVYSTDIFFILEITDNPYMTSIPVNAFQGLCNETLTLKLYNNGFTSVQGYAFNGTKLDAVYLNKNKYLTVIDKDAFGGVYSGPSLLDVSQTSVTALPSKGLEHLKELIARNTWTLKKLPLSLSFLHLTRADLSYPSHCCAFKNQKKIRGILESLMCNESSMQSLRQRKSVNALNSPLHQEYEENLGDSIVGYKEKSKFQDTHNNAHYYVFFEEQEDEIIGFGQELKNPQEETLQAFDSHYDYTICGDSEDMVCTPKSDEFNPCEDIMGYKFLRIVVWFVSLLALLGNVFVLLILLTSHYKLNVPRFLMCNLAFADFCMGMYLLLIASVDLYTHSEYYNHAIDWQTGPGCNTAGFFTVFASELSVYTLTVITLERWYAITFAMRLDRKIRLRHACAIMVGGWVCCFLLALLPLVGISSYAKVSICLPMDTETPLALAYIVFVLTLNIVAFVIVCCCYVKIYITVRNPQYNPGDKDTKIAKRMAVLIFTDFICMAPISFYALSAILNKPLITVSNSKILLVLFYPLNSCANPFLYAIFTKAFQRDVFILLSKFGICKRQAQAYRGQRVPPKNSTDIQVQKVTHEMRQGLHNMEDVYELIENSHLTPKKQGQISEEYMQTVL
# Outline: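 Antagonist mode: compound-treated TSHR-expressing HEK293 cells were stimulated with 1.5 ng/mL TSH (final) in presence of Ro20-1724 for 30 min at RT. HTRF cAMP detection after 1 h; each compound tested at 15 concentrations, triplicate.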
smiles,measurement,setting,value
CCN(Cc1cccc(S(=O)(=O)O)c1)c1ccc(C(=C2C=CC(=[N+](CC)Cc3cccc(S(=O)(=O)O)c3)C=C2)c2ccccc2S(=O)(=O)[O-])cc1,Potency,[1],inactive
same,Potency,[2],inactive
same,Potency,[3],17.3 µM (active)
same,Potency,[4],inactive
same,Potency,[5],17.3 µM (active)
same,Potency,[6],inactive
same,Potency,[7],inactive
same,Potency,[8],13.7 µM (active)
same,outcome,[9],inactive
same,outcome,[10],inactive
same,Potency,[11],17.3 µM (active)
CNCc1ccc(NC(=O)c2c[nH]c3c2C(=O)CCC3)cc1,Potency,[1],inactive
same,Potency,[2],inactive
same,Potency,[3],inactive
same,Potency,[12],inactive
same,Potency,[13],inactive
same,Potency,[5],inactive
same,Potency,[7],inactive
same,Potency,[14],inactive
same,outcome,[15],inactive
same,Potency,[16],inactive
same,Potency,[17],inactive
same,outcome,[9],inactive
O=C(O)CCC(=O)c1ccc(-c2ccccc2)cc1,Potency,[1],inactive
same,Potency,[3],inactive
same,Potency,[18],inactive
same,Potency,[19],inactive
same,Potency,[12],inactive
same,Potency,[13],inactive
same,Potency,[20],inactive
same,Potency,[6],inactive
same,Potency,[8],inactive
same,outcome,[15],inactive
same,Potency,[16],inactive
same,Potency,[11],inactive
CC(C)(C)NCC(O)COc1cccc2c1C[C@H](O)[C@H](O)C2 (stereo partly specified),Potency,[1],inactive
same,Potency,[3],inactive
same,Potency,[18],inactive
same,Potency,[12],inactive
same,Potency,[4],inactive
same,Potency,[13],inactive
same,Potency,[20],inactive
same,Potency,[6],inactive
same,Potency,[14],inactive
same,Potency,[8],inactive
same,Potency,[16],inactive
same,Potency,[11],inactive
CCCCCCCCCCCCCCN(C)C,activation,[1],-2.25% [at 19 µM]
same,"activity change, negative = cytotoxicity",[3],-0.611% [at 19 µM]
same,"activity change, negative = cytotoxicity",[18],-12.9% [at 19 µM]
same,"activity change, negative = cytotoxicity",[12],-7.95% [at 19 µM]
same,activation,[4],2.36% [at 19 µM]
same,cAMP activity change,[13],"-2.36% [at 18.9 µM, stronger effect = higher value]"
same,"activity change, negative = cytotoxicity",[5],-8.37% [at 19 µM]
same,Potency,[6],0.738 µM (active)
same,"activity change, negative = inhibition",[7],5.91% [at 18.9 µM]
same,"activity change, negative = cytotoxicity",[14],2.26% [at 18.9 µM]
same,"activity change, negative = cytotoxicity",[8],0% [at 19 µM]
same,"viability change, negative = cytotoxic",[15],-8.55% [at 15.8 µM]
same,"activity change, negative = cytotoxicity",[16],4.77% [at 15.8 µM]
same,activation,[17],-0.505% [at 15.8 µM]
same,"activity, negative = inhibition",[9],0.781% [at 10.5 µM]
same,"activity change, negative = cytotoxicity",[11],0.682% [at 19 µM]
COc1ccc(C2C(=O)c3ccccc3C2=O)cc1,Potency,[1],inactive
same,Potency,[3],inactive
same,Potency,[18],inactive
same,Potency,[12],inactive
same,Potency,[4],inactive
same,Potency,[5],inactive
same,Potency,[6],inactive
same,Potency,[7],inactive
same,Potency,[14],inactive
same,Potency,[8],inactive
same,Potency,[16],inactive
same,Potency,[17],inactive
same,outcome,[9],inactive
same,Potency,[11],inactive
CCCC(=O)OC(=O)CCC,Potency,[1],inactive
same,Potency,[3],inactive
same,Potency,[18],inactive
same,Potency,[12],inactive
same,Potency,[13],inactive
same,Potency,[20],inactive
same,Potency,[5],inactive
same,Potency,[7],inactive
same,Potency,[14],inactive
same,Potency,[8],inactive
same,outcome,[15],inactive
same,Potency,[16],inactive
same,Potency,[17],inactive
same,Potency,[11],inactive
BrC(Br)C(Br)Br,Potency,[3],inactive
same,Potency,[18],inactive
same,Potency,[19],inactive
same,Potency,[12],inactive
same,Potency,[4],inactive
same,Potency,[13],inactive
same,Potency,[20],inactive
same,Potency,[5],inactive
same,Potency,[6],inactive
same,Potency,[8],inactive
same,outcome,[15],inactive
same,Potency,[16],inactive
same,Potency,[17],inactive
same,outcome,[9],inactive
same,outcome,[10],inactive
